KB-V1 cytotox: kills drug-selected multidrug resistant KB-V1 cells; KB-V1 MDR cells viability, CellTiter-Glo, 72 h; Potency, µM (highest dose often 46.1 µM), usual class: cytotoxic; hit rate 3.4% among 400,000; further: nearly all actives have a fitted effect of over 60% in size
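Following 72 h at 37 degrees C with compound, KB-V1 cell viability was read by CellTiter-Glo luminescence, medium being phenol-red-free DMEM plus 10% FBS; concentration-response parameters came from normalized, curve-fitted qHTS data.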
TDP1 cell CPT: growth inhibition of DT40 Tdp1-/-;hTDP1 cells with camptothecin (screen for TDP1 inhibitors). chicken DT40 Tdp1-/-;hTDP1 cells + 20 nM CPT, ATP luminescence, 48 h. Potency, µM (titrated, usually from 46.2 µM), most hits filed as inhibitors. hit rate 12% among 420,000. AID 686979; further: nearly all actives have a fitted effect of over 55% in size
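Cell growth measured by CellTiter-Glo luminescence after a minimum 48 h, 37 C compound exposure with 20 nM CPT in Tdp1-knockout DT40 cells stably expressing hTDP1, seeded 400/well; qHTS titration format.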
HT1080 IDH1KD tx: kills HT-1080 cells with IDH1 knockdown; HT-1080 IDH1 knockdown viability, ATP luminescence, 48 h; Potency, µM (series often up to 46.1 µM), actives largely listed as cytotoxic; hit rate 2% among 360,000; AID 686971
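Assay cells: HT-1080 with IDH1 knockdown, 750 per well, RPMI/5% FBS. Exposure: 48 h at 37 °C following 2 h pre-incubation. Read: CellTiter-Glo luminescence; fitted concentration-response, curve class assigned.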
KB-3-1 cytotox: kills parental KB-3-1 adenocarcinoma cells; KB-3-1 viability, CellTiter-Glo ATP luminescence, 72 h; AID 1347075; Potency, µM (series often up to 46.1 µM), most hits filed as cytotoxic; hit rate 1.4% among 400,000; further: nearly all actives have a fitted effect of over 60% in size
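Viability of parental KB-3-1 cells, measured by CellTiter-Glo luminescence, followed a 72 h incubation at 37 °C with pinned compounds in phenol-red-free DMEM containing 10% FBS.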
HT1080-NT tox: kills 2HG-producing HT-1080-NT fibrosarcoma cells; HT-1080-NT fibrosarcoma viability, CellTiter-Glo ATP luminescence, 48 h; Potency, µM (titrated, usually from 46.1 µM), actives largely listed as cytotoxic; hit rate 1.6% among 360,000; AID 686970;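 further: NT is the 2HG producing partner of a matched IDH1 knockdown line; nearly all actives have a fitted effect of over 55% in size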
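Luminescent CellTiter-Glo readout after 48 hours of compound exposure at 37 degrees C defined viability of HT-1080-NT cells. Activity was normalized to DMSO wells and cell-free media wells; concentration-response curves were fitted and assigned curve classes.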
TDP1 cell noCPT: qHTS for Inhibitors of human tyrosyl-DNA phosphodiesterase 1 (TDP1): qHTS in cells in absence of CPT | DT40 Tdp1-/- hTDP1 cells, no CPT, ATP luminescence, 48 h | Potency, µM (highest dose often 46.2 µM), most hits filed as inhibitors | hit rate 15% among 420,000; further: nearly all actives have a fitted effect of over 55% in size
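Compound effects on proliferation are scored in DT40 Tdp1-/-;hTDP1 cells in the absence of CPT. ATP levels (CellTiter-Glo luminescence) are recorded after a ≥48 hr, 37 °C incubation.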
Hits are given with their value; . = inactive; ? = inconclusive; / = no result given; [ ] = dose if it differs, or a comment. Rows were chosen to be rich in hits. Some 19% of all compounds tested hit in one or more screens of this group. The call rests on the fitted dose curve; in most records, active means well fitted curve in the direction sought with a large enough effect; inconclusive means small, poorly fitted or top-dose-only effect, or another doubt; inactive means no such curve, though single readings can be large; an effect the other way counts as inactive or inconclusive.

SMILES | KB-V1 cytotox | TDP1 cell CPT | HT1080 IDH1KD tx | KB-3-1 cytotox | HT1080-NT tox | TDP1 cell noCPT
CC(C)C1CN1CC(O)Cn1ccnc1[N+](=O)[O-] (stereo not given) | . | 18.4µM | ? | . | ? | ?
c1ccc(C(c2ccccc2)c2cccnc2)cc1 | . | . | . | . | . | ?
COc1nc(NC(C)C)nc(N(C#N)CN2C(=O)c3ccccc3S2(=O)=O)n1 | . | 23.1µM | . | . | . | .
CNC(=O)Oc1cccc2c1OC(C)(C)O2 | . | ? | . | ? | . | ?
CCCCn1c(N)c(N(CCOC)C(=O)CN2CC=C(c3ccccc3)CC2)c(=O)[nH]c1=O | . | ? | . | . | . | ?
CC(=O)O[C@@]12CO[C@@H]1C[C@H](O)[C@@]1(C)C(=O)[C@H](O)C3=C(C)[C@@H](O)C[C@@](O)([C@@H](OC(=O)c4ccccc4)C12)C3(C)C (stereo not given in full) | . | 9.2µM | ? | 11.6µM | ? | 9.2µM
C[N+](C)(C)CC1CCCC(C[N+](C)(C)C)C1=O (stereo not given) | ? | 0.041µM | 3.7µM | ? | ? | 0.058µM
CN(CC(=O)Nc1ccccc1-c1ccccc1)C1CCCCC1 | ? | 23µM | . | ? | ? | ?
O=C(O)c1ccccc1-c1c2cc(Br)c(=O)cc-2oc2[c]([Hg])c(O)c(Br)cc12 | / | 1.46µM | / | / | / | 0.581µM
CCOc1ccc2nc(NC(=O)c3cccn(Cc4ccccc4Cl)c3=O)sc2c1 | ? | . | / | . | / | .
CC(C)C[C@H]1CNC(=S)N1CC1CCN(CC2CCC(C(C)(C)C)CC2)CC1 (stereo not given in full) | . | 16.4µM | . | . | . | 16.4µM
Cc1nn(CC(C)C)c(Cl)c1C(=O)NC1CCCC1 | . | . | . | . | . | .
CC(NC1=NCCS1)c1ccccc1 (stereo not given) | . | . | . | . | . | .
C[C@H]1CNC(=O)c2c(C(=O)N3CCN(C(=O)OC(C)(C)C)CC3)ncn21 | . | 26µM | . | . | . | ?
CCCCCN1C(=O)c2ccccc2[C@@]2(C(=O)OCC)Cc3cc(OC)ccc3[C@@H]12 | ? | 7.31µM | 11.6µM | 5.8µM | 14.6µM | 4.61µM
Fc1ccc(N2CCN(c3ncnc4c3nc3n4CCCCC3)CC2)cc1 | . | . | / | ? | / | 18.4µM
CN1C(=O)C(=Cc2ccccc2OS(=O)(=O)c2ccccc2)C(=O)N(C)C1=O | . | ? | . | . | . | ?
CCCCn1c(N)c(N(CC(C)C)C(=O)c2cc(Br)c(Br)s2)c(=O)[nH]c1=O | . | ? | . | ? | . | 23.1µM
C[N+](C)(C)CC1CCCc2ccccc2C1=O (stereo not given) | . | 2.9µM | 5.8µM | ? | ? | 2.6µM
CCCCCc1cc(O)c2c(c1)OC(C)(C)c1ccc(C)cc1-2 | / | 16.8µM | / | / | / | 9.44µM
CCOP(=O)(OCC)C(Nc1cccc(C(F)(F)F)c1)c1ccc(C)cc1 (stereo not given) | ? | ? | ? | ? | ? | 18.4µM
CC(C)Cc1nc2cccnc2n1C1CCNCC1 | . | . | / | . | / | .
CC1CC(C)CN(S(=O)(=O)c2ccc3c(c2)oc(=O)n3CC(=O)NCc2cccnc2)C1 (stereo not given) | ? | ? | . | . | . | ?
Cc1ccccc1C(=O)N1Cc2cnnn2-c2ccccc2C1C#N (stereo not given) | . | . | . | . | . | .
COc1cc2[nH]c(=O)n(-c3ccccc3)c(=O)c2cc1OC | . | . | . | . | . | .
SMILES | KB-V1 cytotox | TDP1 cell CPT | HT1080 IDH1KD tx | KB-3-1 cytotox | HT1080-NT tox | TDP1 cell noCPT
CC(C)n1c(=O)c(C=Nc2ccc(F)cc2)c(O)n(Cc2ccco2)c1=O | . | . | . | . | . | .
CC(C)c1ccc(N2C(=O)NC(=O)/C(=C\c3cnc(-c4ccccc4)nc3)C2=O)cc1 | ? | ? | . | . | . | ?
COc1cc(=O)n2c(c1C(=O)N(C)Cc1nonc1C)CCN(C(=O)C1C(C)(C)C1(C)C)CC2 | / | . | / | / | / | .
CC(=O)OC1CC[C@@]2(C)C3CC(=O)[C@]4(C)C(C(C)=O)=CCC4C3CC[C@H]2C1 (stereo not given in full) | / | . | / | / | / | ?
O=C(c1cc(C(=O)NCc2ccccc2)c(=O)n(Cc2ccccc2)c1)c1cc(Br)ccc1O | 2.31µM | ? | ? | ? | . | 25.9µM
CNCC(C)c1ccccc1 (stereo not given) | . | . | ? | . | . | .
C/C=C(\C)C(=O)N[C@@H](c1ccccc1)[C@@H](O)C(=O)O[C@H]1C[C@@]2(O)[C@@H](OC(=O)c3ccccc3)C3[C@](C)(C(=O)[C@H](OC(C)=O)C(=C1C)C2(C)C)[C@@H](O)C[C@H]1OC[C@@]31OC(C)=O (stereo not given in full) | . | 0.013µM | ? | ? | ? | 0.0103µM
Cc1cccn2c(=O)c3cc(C(=O)N4CCC5(CC4)OCCO5)n(C)c3nc12 | 3.66µM | 1.16µM | 13µM | 3.26µM | 16.4µM | 1.3µM
O=Cc1cn(Cc2ccccc2F)c2ccccc12 | . | 21µM | . | . | . | 15µM
CCN1/C(=C\C=C\C2=[N+](CC)c3ccccc3C2(C)C)C(C)(C)c2ccccc21 | 21µM | 0.092µM | 2.6µM | ? | 0.65µM | 0.15µM
Cc1ccc(-c2nc3ncccc3o2)cc1NC(=O)c1cccc(OCC(C)C)c1 | . | . | / | . | / | ?
C/C(=C/CCC(C)[C@H]1CC[C@@]2(C)C3=C(CC[C@]12C)[C@@]1(C)CCC(=O)C(C)(C)[C@@H]1CC3)C(=O)O (stereo not given in full) | . | ? | . | . | . | ?
O=P1(c2ccccc2)Nc2ccccc2N1c1ccccc1 (stereo not given) | . | ? | . | . | . | ?
CSc1ccc(C(=O)C2CCCN(CCCn3cccn3)C2)cc1 (stereo not given) | ? | ? | . | . | . | .
Cc1cc(C)c(S(=O)(=O)N2Cc3ccccc3-n3nncc3C2)c(C)c1 | ? | 5.2µM | . | ? | . | 2.1µM
COc1ccc(OC)c(C[C@H](C)N)c1 | / | . | / | / | / | .
Cc1ccc2oc(=O)n(CCC(=O)Nc3ccc(N4CCOCC4)cc3)c2c1 | ? | . | . | . | . | ?
Cc1nc(Cl)sc1C(=O)Nc1ccc2ccccc2c1 | . | . | . | . | . | .
CC(=O)NCC(=O)Nc1ccc(Br)cc1C(=O)c1ccccc1 | . | . | . | . | . | .
COCCCOc1ccnc(CS(=O)c2nc3ccccc3[nH]2)c1C (stereo not given) | ? | 24µM | . | . | . | ?
Cc1cccc(OCCn2cccc2/C=C2/C(=O)NC(=O)N(Cc3ccco3)C2=O)c1 | . | . | . | . | . | .
c1cc2cc(c1)C[n+]1ccc(c3ccccc31)NCc1ccc(cc1)CNc1cc[n+](c3ccccc13)C2 | / | 9.4µM | / | / | / | 6.7µM
Cc1cccc(N2C(=O)/C(=C/N3CCN(C(=O)c4ccco4)CC3)C(=O)NC2=S)c1 | . | . | . | . | . | .
